Results published in PubChem BioAssay (NCATS).
Results filed as inconclusive are left out. Where a call stands in place of a potency, no number is given. Unmarked numbers belong to inactive results. The source made the active and inactive calls. Calls come from the whole dose curve. Bridge positions count the residues as written; N and C are the ends. Peptide text beside a SMILES is read from it.

Experiment: Primary qHTS for Huh7 cytotoxicity: counterscreen for inhibitors of MERS-S pseudotyped particle cell entry (AID 1479147)
Details: cell viability read-out; series mostly up to 57.1 µM; activity change, negative = cytotoxicity: at the top concentration

Row | Compound | activity change, negative = cytotoxicity [%] | outcome
1 | C[N+](C)(C)CC(O)CC(=O)O (stereo not drawn) | 3.28 | –
2 | C[N+]1(C)CCN(CC(O)(c2ccccc2)C2CCCCC2)CC1 (stereo not drawn) | 1.73 | –
3 | COc1ccc(CNCC(O)COc2ccc3[nH]c(=O)ccc3c2)cc1OC (stereo not drawn) | – | inactive
4 | CON=C1C[C@]2(C[C@@H]3C[C@@H](C/C=C(\C)C[C@@H](C)/C=C/C=C4\CO[C@@H]5[C@H](O)C(C)=C[C@@H](C(=O)O3)[C@]45O)O2)O[C@H](/C(C)=C/C(C)C)[C@H]1C | – | inactive
5 | CC(OC(=O)NCC1(CC(=O)O)CCCCC1)OC(=O)C(C)C (stereo not drawn) | – | inactive
6 | CCCCC(O)c1ccccc1 (stereo not drawn) | 3.99 | –
7 | C=CC1(C)CC(=O)C2(O)C(C)(O1)C(OC(C)=O)C(OC(=O)CCN(C)C)C1C(C)(C)CCC(O)C12C (stereo not drawn) | -21.9 | –
8 | CCOc1nc2cccc(C(=O)OC(C)OC(=O)OC3CCCCC3)c2n1Cc1ccc(-c2ccccc2-c2nn[nH]n2)cc1 (stereo not drawn) | -17.2 | –

Experiment: Primary qHTS for inhibitors of MERS-S pseudo-typed particle cell entry (AID 1479149); note: nearly all actives have a fitted effect of over 60% in size; note: potency is the fitted concentration of half-maximal effect
Details: MERS-S pseudotyped particle entry, luciferase; series mostly up to 57.1 µM; activity change, negative = inhibition: at the top concentration

Row | Compound | activity change, negative = inhibition | outcome | Potency
9 | C[C@@]12CCCCC[C@@H](Cc3ccc(O)cc31)[C@H]2N | -12.9% | – | –
10 | CCCCCCCCCCCCCCCC(=O)OCC(O)C1OC(=O)C(O)=C1O (stereo not drawn) | 3.16% | – | –
11 | CC(=O)Oc1c(C)cc(OCC(O)CNC(C)C)c(C)c1C (stereo not drawn) | 4.71% [at 114 µM] | – | –
12 | Oc1cc(O)cc(O)c1 | – | inactive | –
13 | CC(C)(C)NC(=O)N[C@H](C(=O)N1C[C@H]2[C@@H]([C@H]1C(=O)NC(CC1CCC1)C(=O)C(N)=O)C2(C)C)C(C)(C)C (stereo partly drawn) | – | inactive | –
14 | CCCCCCO[C@@H](C)c1cccc(-c2csc(NC(=O)c3cc(Cl)c(/C=C(\C)C(=O)O)c(Cl)c3)n2)c1OC | – | inactive | –
15 | CC(C)(S)[C@H](N)C(=O)O | – | inactive [at 5.34 µM] | –
16 | CC[N+](CC)(CC)CCC(O)(c1ccccc1)C1CCCCC1 (stereo not drawn) | – | inactive | –
17 | CCC(C)C(C(=O)OCC[N+](C)(CC)CC)c1ccccc1 (stereo not drawn) | – | inactive | –
18 | NC(N)=NCC1COC2(CCCCC2)O1 (stereo not drawn) | – | inactive | –
19 | C=Cc1c(C)c2cc3nc(c(CC(=O)N[C@@H](CC(=O)O)C(=O)O)c4nc(cc5[nH]c(cc1[nH]2)c(C)c5CC)C(C)=C4C(=O)O)[C@@H](CCC(=O)O)[C@@H]3C | – | inactive | –
20 | CN1N=C2CCN(C(=O)[C@H](COCc3ccccc3)NC(=O)C(C)(C)N)C[C@]2(Cc2ccccc2)C1=O | -4.7% | – | –
21 | CO/N=C(\C(=O)N[C@@H]1C(=O)N2C(C(=O)OCOC(=O)C(C)(C)C)=C(/C=C\c3scnc3C)CS[C@H]12)c1csc(N)n1 | – | inactive | –
22 | CN(C)C(=O)c1cc2cnc(Nc3ccc(N4CCNCC4)cn3)nc2n1C1CCCC1 | -23.3% [at 26.4 µM] | – | –
23 | CN(C)CCC(O)(c1ccccc1)c1ccccc1Cl (stereo not drawn) | -4.12% | – | –
24 | O=C(O)C(O)[C@H](O)[C@H](O)[C@H](O)[C@H](O)CO (stereo partly drawn) | – | inactive | –
25 | CCOc1ccc(N=C(C)Nc2ccc(OCC)cc2)cc1 | -21.8% | – | –
26 | CCCCCCCCCCCCOC(=O)CS(=O)(=O)O | – | inactive | –
27 | COc1ccc(CNc2nc(N3CCC[C@H]3CO)ncc2C(=O)NCc2ncccn2)cc1Cl | – | inactive | –
28 | NCCS[As](SCCN)c1ccc(Nc2nc(N)nc(N)n2)cc1 | – | inactive | –

Row | Compound | activity change, negative = inhibition | outcome | Potency
29 | NCCCC[C@H](NC(=O)[C@@H]1CCCN1C(=O)[C@@H]1CSSC[C@H](NC(=O)CNC(=O)CNC(=O)CN)C(=O)N[C@@H](Cc2ccc(O)cc2)C(=O)N[C@@H](Cc2ccccc2)C(=O)N[C@@H](CCC(N)=O)C(=O)N[C@@H](CC(N)=O)C(=O)N1)C(=O)NCC(N)=O (H-GGGCYFQNCPKG-NH2; disulfide 4-9) | – | inactive | –
30 | Cc1c(C)c2c(c(C)c1OC(=O)CCC(=O)O)CC[C@@](C)(CCC[C@H](C)CCC[C@H](C)CCCC(C)C)O2 | 1.14% | – | –
31 | CCC(=O)O[C@@H](OP(=O)(CCCCc1ccccc1)CC(=O)N1C[C@H](C2CCCCC2)C[C@H]1C(=O)O)C(C)C (stereo partly drawn) | – | inactive [at 11.4 µM] | –
32 | O=C(Nc1ccc(O)cc1)c1ccccc1O | -10.3% | – | –
33 | CC1CC(OC(=O)C(O)c2ccccc2)CC(C)(C)C1 (stereo not drawn) | – | inactive | –
34 | CCCCCCCCCCCCCCCCCC(=O)NCCCC[C@H](NC(=O)CC[C@@H](NC(=O)[C@H](C)NC(=O)[C@@H](C)O[C@H]1[C@H](O)[C@@H](CO)OC(O)[C@@H]1NC(C)=O)C(N)=O)C(=O)O (stereo partly drawn) | – | inactive | –
35 | CCCCC(=O)N(Cc1ccc(-c2ccccc2-c2nn[nH]n2)cc1)[C@H](C(=O)O)C(C)C | -3.31% | – | –
36 | CCN(CC)C(=O)[C@]1(c2ccccc2)C[C@H]1CN | – | inactive | –
37 | C=C1c2c(Cl)ccc(O)c2C(O)=C2C(=O)[C@@]3(O)C(O)=C(C(N)=O)C(=O)[C@@H](N(C)C)[C@@H]3[C@@H](O)[C@H]12 | – | – | 20 µM (active)
38 | CCCCN(CCCC)C(=S)[S-].CCCCN(CCCC)C(=S)[S-].[Zn+2] | – | inactive | –
39 | Cc1c(N)nc(C(CC(N)=O)NCC(N)C(N)=O)nc1C(=O)NC(C(=O)NC(C)C(O)C(C)C(=O)NC(C(=O)NCCc1nc(-c2nc(C(=O)NCCCN[C@@H](C)c3ccccc3)cs2)cs1)C(C)O)C(O[C@@H]1O[C@@H](CO)[C@@H](O)[C@H](O)[C@@H]1O[C@H]1O[C@H](CO)[C@@H](O)[C@H](OC(N)=O)[C@@H]1O)c1cnc[nH]1 (stereo partly drawn) | – | inactive | –
40 | CC[C@H]1OC(=O)C[C@@H](O)[C@H](C)[C@@H](O[C@@H]2O[C@H](C)[C@@H](O)[C@H](N(C)C)[C@H]2O)[C@@H](CCN2C[C@H](C)C[C@H](C)C2)C[C@@H](C)C(=O)/C=C/C(C)=C/[C@@H]1CO[C@@H]1O[C@H](C)[C@@H](O)[C@@H](OC)[C@H]1OC | – | inactive | –
41 | C[N+](C)(C)CC(O)CC(=O)O (stereo not drawn) | – | inactive | –
42 | C[N+]1(C)CCN(CC(O)(c2ccccc2)C2CCCCC2)CC1 (stereo not drawn) | -14.6% | – | –
43 | COc1ccc(CNCC(O)COc2ccc3[nH]c(=O)ccc3c2)cc1OC (stereo not drawn) | – | inactive | –
44 | CON=C1C[C@]2(C[C@@H]3C[C@@H](C/C=C(\C)C[C@@H](C)/C=C/C=C4\CO[C@@H]5[C@H](O)C(C)=C[C@@H](C(=O)O3)[C@]45O)O2)O[C@H](/C(C)=C/C(C)C)[C@H]1C | – | inactive | –
45 | CC(OC(=O)NCC1(CC(=O)O)CCCCC1)OC(=O)C(C)C (stereo not drawn) | – | inactive | –
46 | CCCCC(O)c1ccccc1 (stereo not drawn) | – | inactive | –
47 | C=CC1(C)CC(=O)C2(O)C(C)(O1)C(OC(C)=O)C(OC(=O)CCN(C)C)C1C(C)(C)CCC(O)C12C (stereo not drawn) | – | inactive | –
48 | CCOc1nc2cccc(C(=O)OC(C)OC(=O)OC3CCCCC3)c2n1Cc1ccc(-c2ccccc2-c2nn[nH]n2)cc1 (stereo not drawn) | – | inactive | –
